Sampled rows, rich in hits. Any-hit rate of the full collection: about 15%.
RORgamma inh: ROR gamma (mouse) transcription inhibition; P51450; Drosophila S2 Gal4-RORgamma UAS-luciferase reporter, 20 h; Potency, µM (series often up to 53.6 µM), for inactives: top-dose activity change, negative = inhibition, most hits filed as inhibitors; 310,000 compounds, 5.4% hits; note: nearly all actives have a fitted effect of over 60% in size
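Stably transfected Drosophila Schneider cells are the test system, with ROR gamma fused to Gal4 and luciferase under UAS control; luminescence is read after 20 hr of 700 uM copper sulfate induction at ambient temperature.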
DT40 TDP1 CPT: growth inhibition of DT40 Tdp1-/-;hTDP1 cells with camptothecin (screen for TDP1 inhibitors); chicken DT40 Tdp1-/-;hTDP1 cells + 20 nM CPT, ATP luminescence, 48 h; Potency, µM (titrated, usually from 46.2 µM), without a hit: top-dose activity change, negative = growth inhibition, actives largely listed as inhibitors; 420,000 compounds, 12% hits; AID 686979; note: nearly all actives have a fitted effect of over 55% in size
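Chicken DT40 Tdp1-/- cells complemented with human TDP1, 400 cells/well, exposed to compounds plus 20 nM camptothecin for at least 48 h at 37 C; viability read as ATP content by CellTiter-Glo luminescence.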
VP16 counter: inhibits Gal4-VP16 luciferase reporter, ROR gamma counter-screen; Drosophila S2 Gal4-VP16 UAS-luciferase, luminescence, 20 h; 310,000 compounds, 3.5% hits; Potency, µM (series often up to 53.6 µM), for inactives: at the top dose activity, negative = inhibition, hits mostly inhibitors;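 note: Gal4-VP16 expression switched on by copper sulfate through the metallothionein promoter; nearly all actives have a fitted effect of over 50% in size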
DT40 TDP1 no CPT: qHTS for Inhibitors of human tyrosyl-DNA phosphodiesterase 1 (TDP1): qHTS in cells in absence of CPT | DT40 Tdp1-/- hTDP1 cells, no CPT, ATP luminescence, 48 h | Potency, µM (titrated, usually from 46.2 µM), for inactives: at the top dose activity change, negative = growth inhibition, hits mostly inhibitors | 420,000 compounds, 15% hits | AID 686978, 2013; note: nearly all actives have a fitted effect of over 55% in size
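A cellular qHTS used chicken DT40 cells lacking endogenous Tdp1 but carrying stably transfected human TDP1. Compounds were applied without camptothecin, and cell growth kinetics were judged by ATP-dependent luminescence after ≥48 hr.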
ALOX12 inh: inhibitors of human 12S-lipoxygenase ALOX12; P18054; purified 12hLO, xylenol orange hydroperoxide absorbance; Potency, µM (doses to about 108 µM), for the others: at the highest dose activity change, negative = inhibition, usual class: inhibitors; 580,000 compounds, 1.1% hits
Target sequence (P18054 whole entry, looked up): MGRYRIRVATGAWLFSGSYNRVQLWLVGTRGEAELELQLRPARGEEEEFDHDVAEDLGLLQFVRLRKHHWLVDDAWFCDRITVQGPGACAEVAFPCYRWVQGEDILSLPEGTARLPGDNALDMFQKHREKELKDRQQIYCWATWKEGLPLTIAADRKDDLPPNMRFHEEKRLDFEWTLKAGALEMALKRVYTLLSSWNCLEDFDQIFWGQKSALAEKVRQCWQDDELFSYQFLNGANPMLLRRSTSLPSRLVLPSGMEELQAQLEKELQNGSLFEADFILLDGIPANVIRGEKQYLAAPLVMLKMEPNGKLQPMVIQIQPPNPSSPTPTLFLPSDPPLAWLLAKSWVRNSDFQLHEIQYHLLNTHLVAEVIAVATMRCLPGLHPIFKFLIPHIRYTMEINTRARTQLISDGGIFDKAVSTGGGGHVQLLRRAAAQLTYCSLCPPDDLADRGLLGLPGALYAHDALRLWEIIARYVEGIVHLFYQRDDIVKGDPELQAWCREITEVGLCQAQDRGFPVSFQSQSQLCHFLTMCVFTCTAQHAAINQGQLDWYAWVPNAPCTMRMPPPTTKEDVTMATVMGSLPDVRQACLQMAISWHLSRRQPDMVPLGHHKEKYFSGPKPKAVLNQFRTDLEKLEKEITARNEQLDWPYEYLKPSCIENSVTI
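Purified human 12hLO at 150 nM in 25 mM Hepes, 0.01% Triton X-100, pH 7.0, preincubated 15 min at room temperature with compound. Reaction started with 40 uM arachidonic acid, 30 min at room temperature. Hydroperoxide measured by Fe-xylenol orange, 573/405 nm absorbance ratio.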
ELG1 DNA repair: inhibitors of ELG1-dependent DNA repair in HEK293T cells | HEK293T ELG1-luciferase reporter, luminescence, 16 h; DNA damage induced by 5-fluorouridine | Potency, µM (highest dose often 46.1 µM), without a hit: top-dose activity change, negative = inhibition, most hits filed as inhibitors | 330,000 compounds, 2.3% hits | AID 504467; note: nearly all actives have a fitted effect of over 55% in size
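Luminescence from the luciferase reporter, measured 30 min after ONE-Glo reagent at room temperature, was the read-out. Beforehand, 2,000 cells per well were exposed for 16 hr at 37 °C to 5-fluorouridine together with compound or vehicle.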
Numbers without * were called inactive; i = inactive; u = inconclusive; x = no result given; [ ] = remark or other dose. Calls come from the whole dose curve; as a rule, active = well fitted curve in the direction sought with a large enough effect; inconclusive = small, poorly fitted or top-dose-only effect, or another doubt; inactive = no such curve, though single readings can be large; an effect the other way counts as inactive or inconclusive. % is set by controls: 0 for no effect and ±100 for the full control effect; potency is the fitted concentration of half-maximal effect.

SMILES | RORgamma inh | DT40 TDP1 CPT | VP16 counter | DT40 TDP1 no CPT | ALOX12 inh | ELG1 DNA repair
CCCCC(=O)N(Cc1nc2sc(C)c(C)c2c(=O)[nH]1)C1CCCC1 | -9% | -28% | -15% | u | -1% | 21µM*
COc1ccccc1CCC(=O)N1CCN(c2cc(-c3cccs3)[nH]n2)CC1 | x | x | x | x | 30% | x
COc1cccc(OC)c1C(=O)NC(=S)NCc1ccccc1 | 10µM* | -2% | u | u | 2% | 0%
O=C(/C=C/c1cccc([N+](=O)[O-])c1)Nc1cccc(NC(=O)c2ccco2)c1 | u | u | -8% | 16µM* | -18% | 21µM*
O=C(c1cnn2c(C(F)(F)F)cc(-c3ccco3)nc12)N1CCc2ccccc2C1 | -6% | u | -16% | u | u | 23µM*
Cc1cc(C)cc(NC(=O)C2CCN(c3nnc(-n4c(C)ccc4C)s3)CC2)c1 | x | -75% | x | u | -14% | x
CC(=O)c1cccc(NS(=O)(=O)c2cc3c(cc2C)NC(=O)CO3)c1 | 5% | -12% | 1% | -3% | -25% | -14%
COC(=O)C1=C(C)N(CCc2ccccc2)C(=O)/C1=C\c1ccco1 | -93% | u | u | u | -30% | u
Cc1cc(-c2cn3ccccc3n2)c(C)n1-c1ccccc1 | 0% | u | -16% | 16µM* | u | u
Cc1ccc(OCCn2cnc3c(N)ncnc32)cc1 | 29% | 1% | 3% | -5% | u | u
COc1cc(NC(=S)NC(=O)c2ccccc2C)ccc1NC(=O)c1cccs1 | 2.5µM* | u | 8.9µM* | u | u | 13µM*
O=C1CCN(S(=O)(=O)c2ccccc2)CCCN(C(=O)CCCc2ccccc2)CCN1 | x | x | x | x | 41% | x
CC(C)C[C@@H]1NC(=O)[C@H](CCCN)NC(=O)[C@H](C(C)C)NC(=O)[C@@H]2CCCN2C(=O)[C@@H](Cc2ccccc2)NC(=O)[C@H](CC(C)C)NC(=O)[C@H](CCCN)NC(=O)[C@H](C(C)C)NC(=O)[C@@H]2CCCN2C(=O)[C@@H](Cc2ccccc2)NC1=O | x | 0.41µM* | x | 0.15µM* | x | x
Cc1ccc(NC(=O)C2CCN(c3cnc4ccccc4n3)CC2)c(C)c1 | x | x | x | x | -12% | x
COc1ccc(C/C(C)=N/NC(=S)Nc2ccccc2)cc1 | 20µM* | u | u | u | u | u
CC(c1c(F)cccc1F)n1cnc2c1c(=O)n(C)c(=O)n2C (configuration not stated) | x | x | x | x | -1% | x
C[C@@H]1CCC[C@H](C)N1CC(=O)N1CCn2nc(Cc3ccccc3)cc2C1 | x | x | x | x | 88% | x
Cc1cc(Cl)ccc1NC(=O)C1CC2CCC1C2 (configuration not stated) | x | x | x | x | 9% | x
O=C(NCc1nnc2n1C(C(=O)N1CCCC1)CC2)c1cccnc1 (configuration not stated) | x | x | x | x | 1%[6.33 µM] | x
CCC(C)C(=O)OCCc1ccccc1 (configuration not stated) | x | x | x | x | -11%[176 µM] | x
COc1cccc(NC(=O)CN(C)C(=O)c2ccc3c(c2)CC(c2ccccc2)OC3=O)c1 (configuration not stated) | x | u | x | u | -28% | u
Cc1cccc(C)c1OCC(=O)Nc1nc(-c2ccc(Br)cc2)ns1 | x | u | x | 16µM* | u | x
Cc1cc(C(=O)CN2C(=O)C(=O)N(Cc3ccccc3)C2=O)c(C)n1-c1ccc2c(c1)OCCO2 | 6% | 15µM* | 7% | 21µM* | u | -1%
O=C(CN1CCCc2ccccc21)Nc1cc(S(=O)(=O)N2CCCC2)ccc1Cl | x | 18µM* | x | u | -3% | 1%
Cc1ccc(CN2C(=O)C3(c4ccccc42)N(c2cccc(F)c2)C(=O)CS3(=O)=O)cc1 (configuration not stated) | x | 15µM* | x | u | -11% | x
COc1ccc(CN(Cc2ccccc2)C(=O)c2ccncc2)cc1COc1ccc(NC(C)=O)cc1 | x | u | x | 11µM* | x | x
CSCC[C@H](C=O)NC(=O)[C@H](CC(C)C)NC(=O)[C@H](CC(C)C)NC(C)=O | 11µM* | 19µM* | -2% | 15µM* | 0% | x
COc1ccc(-c2cn(CC3CCCCC3)nn2)cc1 | 29% | -13% | u | 3% | 2% | u
